Screen size: about 5,600 compounds; about 390 (7%) showed an effect of 50% or more. The sample as a whole holds a higher share of strong results than the screen did.
Key:
[1] = biological target: Protein deacetylase HDAC6 (Homo sapiens) (UniProt Q9UBN7); settings: at 10 µM
[2] = biological target: T1, Protein deacetylase HDAC6 (Homo sapiens) (UniProt Q9UBN7); settings: at 10 µM; remark: listed apart in the source
T1 sequence (whole entry): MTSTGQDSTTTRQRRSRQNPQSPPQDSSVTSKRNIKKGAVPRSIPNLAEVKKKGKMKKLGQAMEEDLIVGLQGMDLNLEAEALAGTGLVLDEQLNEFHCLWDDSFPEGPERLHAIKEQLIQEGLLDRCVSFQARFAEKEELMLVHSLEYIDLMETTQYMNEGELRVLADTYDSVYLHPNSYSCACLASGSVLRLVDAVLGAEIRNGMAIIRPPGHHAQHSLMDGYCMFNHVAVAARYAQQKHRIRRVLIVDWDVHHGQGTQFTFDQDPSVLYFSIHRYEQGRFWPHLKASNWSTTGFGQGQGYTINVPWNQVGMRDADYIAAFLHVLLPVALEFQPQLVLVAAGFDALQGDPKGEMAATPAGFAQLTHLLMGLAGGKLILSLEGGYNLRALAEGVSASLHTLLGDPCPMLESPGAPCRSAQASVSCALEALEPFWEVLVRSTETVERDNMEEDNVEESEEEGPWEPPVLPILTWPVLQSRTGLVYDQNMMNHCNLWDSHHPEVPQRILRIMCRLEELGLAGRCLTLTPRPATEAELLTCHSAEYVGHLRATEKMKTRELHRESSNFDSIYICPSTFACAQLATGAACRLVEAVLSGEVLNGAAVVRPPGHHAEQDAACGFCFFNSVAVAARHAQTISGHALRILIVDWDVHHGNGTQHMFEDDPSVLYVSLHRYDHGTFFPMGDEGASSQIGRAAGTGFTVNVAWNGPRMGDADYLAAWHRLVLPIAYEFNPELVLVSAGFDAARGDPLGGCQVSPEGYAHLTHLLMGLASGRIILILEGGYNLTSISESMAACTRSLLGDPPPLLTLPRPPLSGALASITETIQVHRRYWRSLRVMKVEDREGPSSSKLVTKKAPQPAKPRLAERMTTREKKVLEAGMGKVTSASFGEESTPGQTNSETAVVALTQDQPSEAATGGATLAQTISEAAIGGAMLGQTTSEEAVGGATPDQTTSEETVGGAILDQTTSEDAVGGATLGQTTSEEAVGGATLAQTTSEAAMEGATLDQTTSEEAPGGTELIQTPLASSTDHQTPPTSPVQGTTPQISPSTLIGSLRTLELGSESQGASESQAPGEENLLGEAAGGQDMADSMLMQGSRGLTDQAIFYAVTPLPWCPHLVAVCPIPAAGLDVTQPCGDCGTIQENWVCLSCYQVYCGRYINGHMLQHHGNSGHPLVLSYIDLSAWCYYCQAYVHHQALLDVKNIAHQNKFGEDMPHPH

Molecule | inhibition [1] [%] | inhibition [2] [%]
Cc1cc(C)cc(NC(=O)Cc2ccc(OC(C)(C)C(=O)O)cc2)c1 | – | -3.44
C=CC(=O)N1CCC[C@@H](n2nc(-c3ccc(Oc4ccccc4)cc3)c3c(N)ncnc32)C1 | – | 73
NC/C(=C/F)CCc1ccc(F)cc1 | – | 46.9
Brc1ccc(NC2C3CC4CC(C3)CC2C4)cc1 (centres undefined) | – | 5.83
CC(C)(C)c1cc(C(C)(C)C)c2c(c1)C(O)(C(F)(F)F)C(=O)O2 (racemic) | – | -6.8
COc1ccn2ncc(-c3nc4[nH]nc(NC(=O)c5ccc(F)cc5)c4cc3F)c2c1 | – | 1.3
CC(C)(C)NCC(O)c1cc(Br)no1 (centres undefined) | – | 18.5
Nc1ccn([C@H]2CO[C@@H](CO)S2)c(=O)n1 | – | 9.97
PHENYLMERCURIC ACETATE, CHEMBL1333953 | 113 | –
Nc1nonc1/C(=N/O)Nc1ccc(F)c(Cl)c1 | – | 6.27
O=C(NCC1CCOCC1)c1cnc(Nc2ccc(Cl)cc2Cl)nc1C(F)(F)F | – | -5.57
Nc1nc(OCc2cc(Br)cs2)c2[nH]cnc2n1 | – | 65.4
GADOTERIDOL, CHEMBL1200593 | -7.04 | –
COc1cc2c(cc1OC)CN(C(=O)/C=C/c1c(-c3ccccc3)n(C)c3ncccc13)CC2 | – | 33.3
C/C1=C/C[C@@H](/C(C)=C/c2csc(C)n2)OC(=O)C[C@H](O)C(C)(C)C(=O)[C@H](C)[C@@H](O)[C@@H](C)CCC1 | – | -9.51
Cc1nc(Cn2cnc3c2c(=O)n(C)c(=O)n3C)no1 | – | 24.3
C/C(=N\NC(=N)N)c1cc(NC(=O)CCCCCCCCC(=O)Nc2cc(/C(C)=N/NC(=N)N)cc(/C(C)=N/NC(=N)N)c2)cc(/C(C)=N/NC(=N)N)c1 | – | 77.6
O=C(NCCN1CCN(c2ncccn2)CC1)C12CC3CC(CC(C3)C1)C2 | – | -4.05
CCCOC(=O)c1ccccc1 | – | 8.38
MERBROMIN, CHEMBL3833381 | 65.3 | –
C[C@H](CCC(=O)O)[C@H]1CC[C@H]2[C@@H]3C(=O)C[C@@H]4CC(=O)CC[C@]4(C)[C@H]3CC(=O)[C@]12C | – | -6.77
COc1cccc2c1c(O)c(C(=O)N(C)c1ccc(C(F)(F)F)cc1)c(=O)n2C | – | -4.13
O=C(O)c1ccc(-c2ccc3cc(C45CC6CC(CC(C6)C4)C5)c(O)cc3c2)cc1 | – | -6.28
Nc1c(S(=O)(=O)O)cc(Nc2cccc3ccccc23)c2c1C(=O)c1ccccc1C2=O | – | 30.6
Cc1ccc(=O)n(-c2ccc(O)cc2)c1 | – | 1.55

Molecule | inhibition [1] [%] | inhibition [2] [%]
CN(Cc1cccc(-c2ccccc2)c1)C(=O)Oc1ccc(-c2ccc(C(N)=O)cc2)cc1 | – | 25.7
C(=C\c1ccccc1)/CN1CCN(CCOC(c2ccccc2)c2ccccc2)CC1 | – | -6.12
CN1CCN(c2ccc3ccccc3n2)CC1 | – | 44.6
CC[n+]1c(-c2ccccc2)c2cc(N)ccc2c2ccc(N)cc21 | – | 2.78
O=C(CNC(=O)c1ccc(Cl)cc1)NO | – | 42.6
CN(C)C(=O)CCSC(SCCC(=O)O)c1cccc(/C=C/c2ccc3ccc(Cl)cc3n2)c1 (centres undefined) | – | 10.8
Cc1c(N)cccc1Cn1ccc(OCCc2cccs2)cc1=O | – | -7.53
VANADATE ION, CHEMBL1163564 | 8.48 | –
Cc1nc2ccc(-n3ncc(C(=O)c4cc5ccccc5[nH]4)c3N)cc2[nH]1 | – | 100
Oc1ccc(-c2nc3cc(O)cc(Br)c3o2)cc1 | – | 101
CCOCCOc1ccccc1C(N)=O | – | 5.9
Cc1cc(Nc2cc(C)c(C#N)c(N[C@@H](C)CCCC(C)(C)O)n2)n[nH]1 | – | 27.9
C[C@H](CCC(=O)O)[C@H]1CC[C@H]2[C@@H]3[C@H](O)C[C@@H]4C[C@H](O)CC[C@]4(C)[C@H]3CC[C@]12C | – | 3.14
CNC1CC(c2ccc(Cl)c(Cl)c2)c2ccccc21 (centres undefined) | – | 30.3
CC(=O)Oc1ccccc1C(=O)Nc1ncc([N+](=O)[O-])s1 | – | 103
CCc1noc(C)c1-c1[nH]c2ccccc2c1C(O)CN(C)C (centres undefined) | – | 3.93
CCOC(=O)c1ccc(-c2ccc(OC(=O)N(C)Cc3cccc(-c4ccncc4)c3)cc2)cc1 | – | 5
O=C(O)c1ccccc1Nc1cccc(C(F)(F)F)c1 | – | 30.6
CC(C)C(=O)SCCCCC[C@H](NC(=O)OC(C)(C)C)C(=O)NC12CC3CC(CC(C3)C1)C2 | – | 52
Cc1c[nH]c2ncnc(N3CCC(CN)(C(=O)Nc4cccc(OC(=O)N(C)C)c4)CC3)c12 | – | 25.2
N#CCC(=O)c1ccccc1 | – | 19.1
C[C@@H](N[C@H]1CCCC[C@@H]1NC(=O)c1ccc(Cl)cc1)c1cccc2ccccc12 | – | 18.9
CCOc1cc(/C=C2/C(=O)N(c3ccccc3)N=C2C)cc(Cl)c1OCC(=O)OC | – | 101
OC(CNc1ccccc1)Cn1c2ccc(Br)cc2c2cc(Br)ccc21 (centres undefined) | – | -9.16
